Bioassay records (PubChem)
USP7 block – human USP7 deubiquitinase inhibition; inhibition, % at 20 µM; AID 1645854; Q93009; 0.3% of 47,000 active; purified USP7, Ub-rhodamine cleavage fluorescence
UCHL1 inh – blocks human UCHL1 ubiquitin-rhodamine cleavage | inhibition, % at 20 µM | P09936 | purified UCHL1, Ub-rhodamine cleavage fluorescence | 0.2% of 47,000 active | AID 1645859
Target sequence (P09936 whole entry, looked up): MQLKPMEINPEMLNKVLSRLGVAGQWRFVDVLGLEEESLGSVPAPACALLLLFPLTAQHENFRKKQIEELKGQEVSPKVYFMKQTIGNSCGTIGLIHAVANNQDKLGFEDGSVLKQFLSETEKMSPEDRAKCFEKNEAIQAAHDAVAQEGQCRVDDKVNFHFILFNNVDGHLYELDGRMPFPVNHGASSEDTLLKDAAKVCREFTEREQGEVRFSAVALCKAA
OTUD3 inh – blocks human OTUD3 ubiquitin-rhodamine cleavage | 0.7% of 47,000 active | purified OTUD3, Ub-rhodamine fluorescence, 2 h | inhibition, % at 25 µM | AID 1645858
Numbers stand for hits; – = inactive. An excerpt weighted towards active compounds, which were near 1.1% of everything screened. Rule as the data show it: active = inhibition above about 30%; inactive = the rest.

SMILES	USP7 block	UCHL1 inh	OTUD3 inh
COc1ccc(NCc2cc(=O)n3[nH]c(NCc4ccc(C(C)C)cc4)nc3n2)cc1	–	–	–
COc1ccc(CCNC(=O)C(=O)c2c(C)n(C)c3ccccc23)cc1OC	–	–	–
O=C(CN1CCCCC1)Nc1nnc(-c2ccc([N+](=O)[O-])cc2)s1	–	–	40.1
CCCCc1nc2sc3c(NCCCO)ncnc3c2c2c1COC(C)(C)C2	–	–	–
NC(=O)c1ccccc1OCc1csc(-c2ccc(Cl)cc2)n1	–	–	–
COc1cccc(CN2CCC3(CC2)OC(C(=O)Nc2ccccc2)Cn2ccnc23)c1 (stereo not given)	–	–	–
COc1ccc(CC(=O)Nc2nc3c(s2)CCC3)cc1	–	–	–
CC[C@H](C)C[C@H]1CC[C@](O)([C@](C)(O)C(=O)N[C@@H]2C(=O)N3NCCC[C@@H]3C(=O)N(O)[C@@H](C)C(=O)NCC(=O)N3NCCC[C@H]3C(=O)N(O)[C@H](C)C(=O)O[C@H]2C(C)C)O[C@@H]1C	–	–	72.7
O=C(Cc1ccc(-n2c(=O)c3sccc3n(Cc3ccc(F)cc3)c2=O)cc1)NCCc1ccccc1	–	–	–
CCn1c(=O)c2nscc2n(CC(=O)Nc2ccc(C)cc2Cl)c1=O	–	–	–
CNC(=O)C1CN(C(=O)c2ccc(C#N)cc2)CC12CCCC2 (stereo not given)	–	–	–
Cc1nn(-c2ccccc2Cl)cc1-c1noc(C(=O)NCC2CCCO2)n1 (stereo not given)	–	–	–
CCc1[nH]c(=O)cc2cc(OC)c(OC)cc12	–	48.2	92.2
O=C(c1cc2ccccc2o1)N1CC=C(c2ccccc2)CC1	–	–	31.9
COc1ccc(N2CCN(c3cc(=O)n(-c4cccc(C(F)(F)F)c4)c(=O)[nH]3)CC2)cc1	–	–	–
Cn1c(=O)c2nc(-c3ccc(Cl)cc3)nnc2n(C)c1=O	–	31.8	–
CC(=O)NC(Cc1ccccc1C)C(=O)NC1CCN(C(=O)c2cnccn2)CC1 (stereo not given)	–	–	–
Cn1cc2c(n1)c(=O)n(Cc1ccc(F)cc1)c(=O)n2CC(=O)NCc1ccccc1	–	–	–
COc1ccccc1-c1nnc2sc(COc3ccc(F)cc3)nn12	–	–	–
C[C@@H]1OC(O[C@@H]2C[C@H](c3ccc4c(c3O)C(=O)C3=C(C4=O)[C@@]4(OC5CC[C@H](O)[C@H](C)O5)C(=O)C[C@](C)(O)C[C@@]4(O)C=C3)O[C@H](C)C2O)CC[C@@H]1O[C@H]1C[C@@H](O)[C@H](O)[C@@H](C)O1 (stereo not given in full)	–	–	–
CCc1ccccc1Nc1nc(N)nc(CSc2ccc(F)cc2)n1	–	–	–
CC(C)N1CC2CN(Cc3ccccc3)CCN2Cc2ccccc21 (stereo not given)	–	–	–
CC(C(=O)NCc1ccc(F)cc1)n1cccc1C(=O)c1ccccc1 (stereo not given)	–	–	73.7
